Vaccinia mCherry – inhibitors of vaccinia virus infection (mCherry reporter signal) | Vaccinia virus mCherry reporter infection, fluorescence | Potency, µM (top dose mostly 36.5 µM), for the others: top-dose activity change, negative = inhibition, hits mostly inhibitors | AID 720579 | 0.63% of 310,000 active; calls by dose curve; tested in A549 cells; note: nearly all actives have a fitted effect of over 35% in size
LASV entry inh – Lassa virus entry inhibition | Lassa virus pseudotype entry inhibition, cell reporter | Potency, µM (doses to about 37.9 µM), without a hit: at the highest dose activity change, negative = inhibition, hits mostly inhibitors | 1.2% of 300,000 active; calls by dose curve; tested in HEK293 cells; note: nearly all actives have a fitted effect of over 50% in size
MARV entry inh – inhibitors of Marburg virus binding or cell entry | Marburg virus pseudotyped entry inhibition, cell reporter | Potency, µM (top dose mostly 37.8 µM), for inactives: top-dose activity change, negative = inhibition, actives largely listed as inhibitors | 1.8% of 300,000 active; calls by dose curve; tested in HEK293 cells
VACV Venus inh – vaccinia inhibition (Venus reporter); Vaccinia virus Venus reporter expression, fluorescence; Potency, µM (top dose mostly 36.5 µM), without a hit: at the highest dose activity change, negative = inhibition, most hits filed as inhibitors; 0.46% of 330,000 active; AID 720580; calls by dose curve; tested in A549 cells; note: nearly all actives have a fitted effect of over 30% in size
FMDV antiviral – blocks foot and mouth disease virus; FMDV antiviral cell-based qHTS; Potency, µM (doses to about 57.9 µM), inactives show at the top dose activity change, negative = inhibition, usual class: inhibitors; 1.2% of 410,000 active; calls by dose curve; tested in HEK293T cells; note: read-out not given here; nearly all actives have a fitted effect of over 45% in size
An asterisk follows results filed as active; i = inactive; ? = inconclusive; . = no result given; [ ] = remark or other dose. Hits are enriched below; roughly 3.2% of the tested compounds scored in any of these assays. % is set by controls: 0 for no effect and ±100 for the full control effect; potency is the fitted concentration of half-maximal effect.

SMILES	Vaccinia mCherry	LASV entry inh	MARV entry inh	VACV Venus inh	FMDV antiviral
CN1C(=O)C(CC(=O)NCCc2ccccc2)N(NC(=O)c2ccc(Cl)cc2)C1=S (configuration not stated)	.	.	.	.	-10%
S=C(NNc1nc(Nc2ccccc2)nc(N2CCCCC2)n1)NC1CCCCC1	-16%	-6%	10µM*	-9%	-15%
CC(=O)/C(C#N)=C1\NC(=O)C(Cc2ccccc2)S1 (configuration not stated)	?	?	2.5µM*	119%	60%
Cc1ccccc1OCC(=O)Nc1ccccc1OCc1cc(=O)n2ccccc2n1	-10%	11%[46.1 µM]	.	-14%	13%
COc1ccc(O[C@@H]2[C@H](O)CO[C@@H]2C=CC#Cc2ccccc2)cc1	.	.	8%[14.2 µM]	.	.
O=[N+]([O-])c1ccc(Sc2nnnn2-c2ccccc2)c(Cl)c1	.	-3%	-26%	.	?
COc1ccccc1-c1c(C)nn2c(N3CCC(C)CC3)cc(C)nc12	-5%	-11%[46.1 µM]	?	-2%	25µM*
Cn1c(N)c(C(=O)CSc2nc3ccccc3c(=O)n2CCCN2CCOCC2)c(=O)n(C)c1=O	.	.	.	.	7%
CC(=O)OCC1OC(n2cc(F)c(=O)[nH]c2=O)C(OC(C)=O)C1OC(C)=O (configuration not stated)	.	.	.	.	-3%
CCC(C)(C)c1ccc(Oc2cccc(C(=O)O)c2)cc1	-5%	17%[46.1 µM]	4%[46.1 µM]	4%	38%
Cc1cc(Br)ccc1NC(=O)CNC(=O)Cn1ncc(Cl)c(Cl)c1=O	-4%	.	-26%[46.1 µM]	-8%	6.3µM*
COc1ccc(-c2cc(OC(=O)c3cccc(Cl)c3)c3c(C)oc(C)c3c(=O)c2)cc1	-5%	?	?	23%	-9%
CCCc1nn2c(=O)cc(COC(=O)c3cccc(NC(=O)c4ccc(OCC)cc4)c3)nc2s1	i	?	.	-15%	-22%
COC(=O)C(Sc1ccc(Cl)cc1)C1SC(=S)N(Cc2ccccc2)C1=O (configuration not stated)	-9%	.	.	-18%	32µM*
CN1CCN(c2ccc(-c3cccc(NC(=O)COc4ccc(Cl)cc4Cl)c3)nn2)CC1	-21%	4.5µM*	?	-5%	?
Cc1nc(C)c(C(=O)NCc2nc(-c3cccc(NC(=O)c4ccccn4)c3)oc2C)s1	?	.	.	-29%	-21%
CC1CCN(CCCCOc2ccccc2-c2ccccc2)CC1	?	2.1µM*	2.3µM*	?	0%
Nc1ncnc(Nc2ccccc2Cl)n1	.	.	.	.	21%
Cc1nc(C(F)(F)F)c(C(=O)N/N=C(\N)c2ccccn2)s1	2.5µM*	?	?	?	3%
Cc1noc(C)c1-c1ccc2ncnc(N(C)C)c2c1	.	.	.	.	-6%
COCC(C)n1c(SCC(=O)Nc2cc(C)on2)nc2ccccc2c1=O (configuration not stated)	-29%	-29%	0%	-15%	-7%
Cc1cc(C(=O)C(C)OC(=O)c2ccc(NC(=O)CC#N)cc2)c(C)n1-c1ccccc1 (configuration not stated)	?	?	?	-19%	16µM*
CC(CCC(C)[n+]1cccc(C#N)c1)[n+]1cccc(C#N)c1 (configuration not stated)	39%	.	.	-6%	.
COc1ccc(-c2nc(CN3CCN(Cc4ccccc4)CC3)c(C)o2)cc1	.	.	.	.	-14%
CCOc1ccccc1NC(=O)CSc1nc2ccccc2c2nc(CCn3cncc3C)nn12	-26%	?	.	?	-28%
SMILES	Vaccinia mCherry	LASV entry inh	MARV entry inh	VACV Venus inh	FMDV antiviral
Cc1cc(C(=O)N(Cc2cc3cc4c(cc3nc2N2CCOCC2)CCC4)CC2CCCO2)c(=O)[nH]c1C (configuration not stated)	-6%	.	.	-19%	22%
COC(=O)c1ccc(-n2c(/C=C/c3cc(OC)c(OC)c(OC)c3)nc3cc(Cl)ccc3c2=O)cc1	?	-4%[46.1 µM]	.	-28%	-26%
COc1ccc(N2CCN(c3ncnc4scc(-c5ccccc5)c34)CC2)cc1	?	-10%[46.1 µM]	?	-3%	?
COCOCCn1cc(CN2CCS(=O)(=O)N(Cc3ccc(-c4ccc(Cl)c(Cl)c4)cc3)C(C)C2=O)nn1 (configuration not stated)	?	-7%[46.1 µM]	.	13µM*	?
CC1C(=O)N(Cc2cn(CC3CCCCC3)nn2)CCS(=O)(=O)N1Cc1ccc(-c2ccc(Cl)cc2)cc1 (configuration not stated)	?	.	.	11µM*	?
c1ccc(-c2nn3c(-c4ccccc4)nnc3s2)cc1	-25%	-1%	5%	-25%	-6%
Cc1ccccc1C(=O)N1CCC(C(=O)NN2C(=O)NC3(CCCCC3)C2=O)CC1	.	.	.	.	-10%
Cc1ccc(Cl)cc1N1CCN(C(=O)CSc2nnc3n2C(C)(C)Cc2ccccc2-3)CC1	.	?	12µM*	.	13µM*
CCC(C)N(C(=O)COc1ccc(NC(C)=O)cc1)C1CCS(=O)(=O)C1 (configuration not stated)	i	.	.	-6%	1%
O=C(NCCSc1ccccc1)c1ccccc1	i	?	?	-2%	9%
CC(C)CC(=O)Nc1ccc(Nc2ccccc2)cc1	-5%	3.5µM*	?	-18%	28%
COc1ccc(-c2cn[nH]c2-c2ccc(OCc3ccccc3)cc2O)cc1OC	11µM*	?	?	?	?
CCC(C)NC(=O)CSc1nnc(-c2cc(-c3cccs3)nc3ccccc23)o1 (configuration not stated)	.	-8%	-7%	2.8µM*	-22%
CC1Cc2cc(-c3csc(NC(=O)Cc4ccccc4)n3)ccc2N1S(C)(=O)=O (configuration not stated)	?	?	10µM*	?	.
CCOC(=O)c1cccc(NC(=O)CCc2c(C)nn(-c3ccc(N4CCCC4)nn3)c2C)c1	-4%	5%[46.1 µM]	.	-11%	2%
Oc1cccc(Nc2nc(-c3ccccc3Cl)nc3ccccc23)c1	10µM*	-40%[46.1 µM]	?	-20%	?
O=C1NC(=O)N(Cc2ccccc2)C(=O)/C1=C\C=C\c1ccco1	i	?	?	85%	25µM*
CCN(CC)c1c([N+](=O)[O-])c(=O)n(C)c2ccccc12	i	15%	?	-22%	?
O=C(CCCN1C(=O)/C(=C/c2ccccc2Cl)SC1=S)NNC(=O)c1ccc(Cl)cc1	-7%	.	.	-14%	7.9µM*
COc1ccc2c(c1)[nH]c1c(N3CCN(Cc4ccc5c(c4)OCO5)CC3)ncnc12	?	?	?	?	6.3µM*
CCN(CC)C(=O)Cn1cc(/C=C2\C(=O)NC(=O)N(c3ccccc3F)C2=O)c2ccccc21	-3%	?	?	-15%	25µM*
CCc1ccc(Nc2ccc3nonc3c2[N+](=O)[O-])cc1	-1%	-1%	-2%[46.1 µM]	-1%	-9%
CCCCN1CC[C@@H]2C=CC[C@H](C(=O)OC)[C@@H]2C1=O	i	.	.	3%	-14%
CCCCCCSc1cc(-c2nc3ccc(C)cn3c2NCCCC)ccc1OC	-25%	.	.	?	35µM*
c1ccc(-c2ncc3c(ccc4ccccc43)n2)cc1	-25%	3.5µM*	?	-10%	-60%
Cc1cccc(NC(=S)NC2CC3CCCC(C2)N3Cc2cccs2)c1 (configuration not stated)	?	?	1.6µM*	?	.
CCc1ccc(Nc2ncc3c(n2)CC(c2ccc(OC)cc2)CC3=O)cc1 (configuration not stated)	.	0.52µM*	18µM*	.	-2%
Cc1nc(-c2ccc3c(c2)OCCCO3)cs1	i	?	-17%	-7%	16%
O=C(Cn1ccc2cc(S(=O)(=O)N3CCCCCC3)ccc21)NCCc1ccccc1Cl	-4%	-9%[46.1 µM]	.	-17%	33%

Assay outcomes as filed in PubChem.
